# Chronic BCR inh: blocks chronic active B-cell receptor signaling | Potency, µM (top dose mostly 46.1 µM), without a hit: at the highest dose activity change, negative = inhibition, hits mostly inhibitors | 340,000 compounds, 0.05% hits | AID 493014 | ABC-DLBCL IkBa-CBG/CBR reporter, luminescence ratio, 4 h; active means well fitted inhibition curve with a large enough effect in the signal ratio, with a control signal flat, not every such curve was filed as active; inconclusive means small, poorly fitted or top-dose-only effect, or effect the other way, or a change in a side signal; the % refers to the signal ratio;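 further: potency means the concentration at half of the fitted maximal effect; plate controls were basal doxycycline-induced cells for no effect and cells given 10 µM MG132 for full effect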
#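 Cell line TMD8 (human ABC DLBCL), stably expressing tet-inducible CBG68-IkBa fusion and CBR; IMDM/0.5% FBS; cpd up to 46 uM; dox induction, 4 h, 37C/5% CO2; dual luminescence; green/red ratio; MG132 control.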
# D1 antag: human D1 dopamine receptor antagonism; P21728; HEK293 TREx D1 cells, calcium flux, dopamine EC80; hits give low values; activity change, negative = inhibition, % at 10 µM; 360,000 compounds, 3.2% hits; in the data active means activity change below about -30%; further: on the % scale 0 is the no-effect control and ±100 the full control effect
# Target sequence (P21728 whole entry, looked up): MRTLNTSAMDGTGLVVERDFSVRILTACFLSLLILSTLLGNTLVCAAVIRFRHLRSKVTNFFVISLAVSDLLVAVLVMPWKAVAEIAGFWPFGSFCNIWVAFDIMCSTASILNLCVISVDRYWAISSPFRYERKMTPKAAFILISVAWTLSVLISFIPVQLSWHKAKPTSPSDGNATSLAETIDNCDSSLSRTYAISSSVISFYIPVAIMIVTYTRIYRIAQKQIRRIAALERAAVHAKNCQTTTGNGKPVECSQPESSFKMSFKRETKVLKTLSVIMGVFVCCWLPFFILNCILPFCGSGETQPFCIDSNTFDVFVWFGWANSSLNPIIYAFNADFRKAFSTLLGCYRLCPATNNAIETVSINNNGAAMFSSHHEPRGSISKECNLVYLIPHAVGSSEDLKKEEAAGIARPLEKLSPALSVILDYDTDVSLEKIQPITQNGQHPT
#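 Inducible Hek293 Trex D1 cells (tetracycline, overnight, 30 C). Calcium dye 30–90 min RT. Antagonist mode: EC80 dopamine added after 180 s compound read.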
# DRD3 antagonist: antagonists of human D3 dopamine receptor; P35462; D3R cells, DiscoveRx beta-arrestin luminescence, antagonist mode; hits give low values; max response, negative = inhibition, %; 360,000 compounds, 2.5% hits; AID 652054; in the data active means max response below about -50%; inconclusive means no clear call, values can overlap the other calls; further: on the % scale 0 is the no-effect control and ±100 the full control effect
#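 Cells plated overnight at 1500 cells/well, then exposed to library compounds with dopamine controls for 90 minutes at 37 degrees C. DiscoveRx reagent added for 30–60 minutes at room temperature; luminescence read, quantitative HTS format.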
# D3 ag: agonists of human D3 dopamine receptor; P35462; D3R DiscoveRx beta-arrestin cells, luminescence, 90 min; max activation, %; 410,000 compounds, 0.58% hits; in the data active means max activation above about 30%; further: 0% is about no effect
#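 Cells at 1500/well, incubated overnight, then treated with pinned compounds (dopamine as control) for 90 min at 37 degrees C. DiscoveRx reagent added for 30 - 60 minutes at room temperature; luminescence read.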
# D1 agonist: agonists of human D1 dopamine receptor; 360,000 compounds, 1% hits; HEK293 T-REx D1 cells, calcium flux, agonist mode; activation, % at 2 µM; P21728; in the data active means activation above about 30%; further: 0% is about no effect
#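 Agonism was scored from calcium flux recorded over 180 s (1 read/s) after pintool compound addition, following a 10-cycle baseline. Cells were inducible force-coupled HEK293 TREx D1, plated overnight at 30 C and loaded with no-wash calcium dye.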
# D1 PAM: enhances dopamine response at the human D1 receptor | HEK293 TREx D1 cells, calcium flux, dopamine EC20 potentiation | AID 504651 | P21728 | potentiation, % at 10 µM | 360,000 compounds, 0.036% hits; in the data active means potentiation above about 30%; further: 0% is about no effect
# * hit, by the source's call; ? = inconclusive; . = not tested or not shown; ! = a repeat was not active. In the library only some 6% were active in any assay of this set; here they are far more common.
SMILES,Chronic BCR inh,D1 antag,DRD3 antagonist,D3 ag,D1 agonist,D1 PAM
COc1cccc(/C=N/NC(=O)c2ccc(N(C)S(=O)(=O)c3ccccc3)cc2)c1OC,-16%,-36*,0,0,3,0
CCOc1ccc(/C=C/C(=O)NCCc2ccc(OC)c(OC)c2)cc1,-3%,-25,-25,2,3,3
O=C(COc1ccc(S(=O)(=O)N2CCCCC2)cc1)NCc1cccnc1,12%,10,13,36*,1,-5
COc1ccc(C(=O)NCc2cnn(C)c2)cc1OC1CCN(C(C)C)CC1,-2%,-2,26,5,1,-6
Cn1c(SCc2nc3ccccc3c(=O)[nH]2)nc2ccccc21,?,-3,-17,-2,1,9
CC(C)c1ccc(S(=O)(=O)c2cnc(=S)[nH]c2N)cc1,-8%,2,-59*,-7,6,0
Clc1ccc(N/N=C/c2ccncc2)cc1Cl,?,-34*,-11,-1,4,-10
COC(=O)c1c(NS(=O)(=O)Cc2ccccc2)sc2c1CCCC2,14%,12,-7,-6,-1,-8
CCN(CCNC(=O)C1CCN(Cc2nc(-c3ccc(Cl)cc3)oc2C)CC1)c1ccccc1,-2%,-45*,-19,-8,48*,-7
O=C(c1ccc2c(c1)N(Cc1ccc(F)cc1)C(=O)c1ccccc1S2(=O)=O)N1CCC(Cc2ccccc2)CC1,.,15,.,-12,6,-2
COc1cccc(NC(=O)CN2C(=O)NC(C)(c3ccc(C)cc3)C2=O)c1 (configuration not stated),?,-2,-6,8,34*,-9
CCN1CCN(S(=O)(=O)c2cc(OCC(=O)NC3CCCCC3)c(C)cc2Cl)CC1,?,-8,-70*,-9,15,-1
CCCCOc1ccc(CNC(=O)c2cnc3sc(N4CCOCC4)nn3c2=O)cc1,.,-5,.,3,0,-3
Cc1ccc(C)c(CN2C(=O)c3ccccc3S(=O)c3ccc(C(=O)NCCc4ccc(Cl)cc4)cc32)c1 (configuration not stated),.,15,.,-6,15,-2
C/C=C/c1cc(CN2CCN(c3ccccc3)CC2)c(O)c(OC)c1,2%,-11,-98*,-20,3,2
Cc1ccc(OCC(=O)NCC(=O)OCc2cc(=O)n3nc(C)sc3n2)cc1,.,0,.,-15,1,-4
COc1ccc(N2CCCC2=O)cc1S(=O)(=O)N1CCOCC1,.,.,-8,-5,.,.
CN1CCc2c(sc3c2C(=O)NC(c2ccc(OC(=O)c4ccc(C(C)(C)C)cc4)cc2)N3)C1 (configuration not stated),.,-11,.,-9,263*,13
COc1ccc2ccccc2c1/C=N/NC(=O)c1cccc(Br)c1,3%,-7,-7,-5,2,-3
COc1ccc(Cn2c(C)nc3c(c2=O)c2nc4ccccc4nc2n3Cc2ccco2)cc1,.,.,6,5,.,.
COc1ccc(OC)c(NC2=NC3(CCCCC3)N=C(N)N2)c1,-1%,-54*,-55*,0,1,-23
CCCOc1cc(C)c(S(=O)(=O)N2CCOCC2)cc1C,-6%,12,.,.,1,-3
O=C(Nc1ccc(F)cc1F)N1CCN(c2ccc(Cl)c(Cl)c2)CC1,.,-32*,.,-11,28,-3
CNC(=O)N(O)C1N(/N=C/c2ccc(SC)cc2)C(=S)SC1(C)C (configuration not stated),?,2,-9,3,0,2
CCOc1ccc2[nH]c(=O)c(CN(Cc3ccco3)Cc3nnnn3Cc3ccccc3)cc2c1,3%,-44*,-5,5,0,-9
SMILES,Chronic BCR inh,D1 antag,DRD3 antagonist,D3 ag,D1 agonist,D1 PAM
N#Cc1cccc(NC(=O)c2cc3c(s2)-c2ccc(Cl)cc2SC3)c1,.,-5,.,-13,10,-2
CCOC(=O)N1CCN(C(=O)CCn2c(=S)[nH]c3ccsc3c2=O)CC1,-16%,-49*,24,19,-1,-4
CCc1nc2ccc(C(=O)N3CCCCC3)cn2c1N(CCC(C)C)CCN(C)C,.,.,-11,53*,.,.
CCCn1c(=O)c2sccc2n2c(CCCC(=O)NC3CCCCC3)nnc12,.,4,.,5,2,1
CCc1cccc2cc3c(N)c(C(=O)Nc4ccc(S(=O)(=O)N5CCCC5)cc4)sc3nc12,?,12,0,-9,60*,0
O=C(/C=C/Sc1ccc(C(F)(F)F)cn1)c1ccccc1,?,1,-69*,-16,1,3
CC1(C)CCN2CCC(C)(C)c3c(O)ccc1c32,1%,26,-14,0,207*,-6
Cc1ccc(NC(=O)CCCSc2nc3ccccc3[nH]2)cc1,-7%,-33*,3,-1,1,-1
Fc1ccccc1CNc1ncnc2sccc12,-14%,-28,2,16,9,-5

# High-throughput results: PubChem BioAssay, National Center for Advancing Translational Sciences (NCATS)
